Test results taken from PubChem BioAssay AID504914 (The Scripps Research Institute Molecular Screening Center, 2011).
Some of the results follow. A number with no mark means an inactive call. No rule for the calls is given here.

Target: 5-hydroxytryptamine receptor 5A (Homo sapiens) (UniProt P47898)
Experiment: HTR5A inverse agonists, counter-screen for OPRM1-OPRD1 inverse agonist project, cell-based, luminescence (AID 504914);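 also: 0% = cells with DMSO and 100% = no-cell wells with DMSO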
Conditions: HTR5A-expressing cells, inverse agonism, at 9.3 µM, hits give high values

Sequence of 5-hydroxytryptamine receptor 5A (Homo sapiens) (P47898 whole entry, looked up): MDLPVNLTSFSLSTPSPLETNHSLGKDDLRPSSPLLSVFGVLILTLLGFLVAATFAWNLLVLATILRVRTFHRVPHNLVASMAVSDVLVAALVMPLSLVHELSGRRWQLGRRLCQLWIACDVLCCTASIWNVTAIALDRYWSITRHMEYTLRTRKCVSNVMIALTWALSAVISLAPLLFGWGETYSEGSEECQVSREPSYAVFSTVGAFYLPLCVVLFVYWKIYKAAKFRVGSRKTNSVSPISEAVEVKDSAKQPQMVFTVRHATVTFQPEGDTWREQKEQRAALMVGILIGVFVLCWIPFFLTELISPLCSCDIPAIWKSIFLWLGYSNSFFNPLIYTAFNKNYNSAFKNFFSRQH

SMILES | inhibition
CCOC(=O)c1c(N)n(CCN2CCOCC2)c2nc3ccccc3nc12 | -10.8%
CC1=CC(=Cc2sc3ccccc3[n+]2C)C=C(C)O1 | -18.3%
CCOC(=O)c1c(N)n(Cc2ccccc2)c2nc3ccccc3nc12 | 18%
